Test [1] addresses Cell division control protein 42 homolog (Homo sapiens) (UniProt P60953). In words: inhibition of fluorescent GTP binding to wildtype Cdc42 – biochemical, multiplex bead flow cytometry, Bodipy-FL-GTP, dose response (AID 1334;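 active means fitted half-maximal concentration within the tested range, moderate curve steepness, significant signal drop, and little compound fluorescence or bead-linkage interference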). The following applies: bead-based flow cytometry, Bodipy-FL-GTP binding to GST-Cdc42; at 100 µM (top of the series) unless noted. For orientation: Flow cytometry measures light scatter and fluorescence of single cells or particles in a stream.

In test [2] the target is GTPase HRas (Homo sapiens) (UniProt P01112). In words: Ras wt fluorescent GTP loading blockade – biochemical, wildtype, multiplex bead flow cytometry, dose response (AID 1335;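 active means fitted half-maximal concentration within 10 nM to 100 µM, steepness 0.5 to 2, significant signal drop, low assay interference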). The following applies: bead-based flow cytometry, Bodipy-GTP binding to GST-Ras; at 100 µM (top of the series) unless noted.
For test [3], the system named is Ras-related protein Rab-7a (dog), GTP binding. In words: blockers of fluorescent GTP binding to Rab7 – biochemical, wildtype, multiplex bead flow cytometry, dose response (AID 1336; call rule not given here).
The target in test [4] is Ras-related C3 botulinum toxin substrate 1 (Homo sapiens) (UniProt P63000). In words: inhibition of wildtype Rac1 nucleotide loading – biochemical, multiplex bead flow cytometry, dose response (AID 1340;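 active means dose curve with midpoint inside tested range, moderate steepness, plateau gap beyond fit error, low compound glow and bead-link interference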). The following applies: GST-Rac1 beads, Bodipy-FL-GTP binding; at 100 µM (top of the series) unless noted.
Test [5] addresses GTPase HRas (Homo sapiens) (UniProt P01112). In words: blockade of GTP loading onto mutant Ras – biochemical, activated mutant, multiplex bead flow cytometry, dose response (AID 1341).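 Further: GST-tagged constitutively activated Ras mutant immobilized on beads and multiplexed with other GTPases.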
Test [6] deals with Cell division control protein 42 homolog (Homo sapiens) (UniProt P60953). In words: inhibition of fluorescent GTP binding to constitutively active Cdc42 – biochemical, multiplex bead flow cytometry, Bodipy-FL-GTP, dose response (AID 1333;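 active means fitted half-maximal concentration within the tested dose range, moderate curve steepness, a statistically real signal drop, and little compound fluorescence or tag-binding interference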).
Test [7] is described as follows: hit retest on RPL19A-GFP reporter strain – cell-based, S. cerevisiae, flow cytometry, cherry picks, mother/daughter gates, confirmation (AID 2270;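 active means GFP response below 50% of the DMSO control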). The following applies: 3 h, at 10 µM, stronger effect = lower value, 100 = same GFP as DMSO wells.
Test [8] can be described thus: yeast TOR pathway reporter LAP4-GFP change – cell-based, cherry picks, flow cytometry, mother/daughter gates, confirmation (AID 2271;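 active means GFP response above 150% of the DMSO control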;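 further: ratio of sample to DMSO plate mean so 100% equals DMSO level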). The following applies: S. cerevisiae LAP4-GFP strain, 3 h, at 10 µM, stronger effect = higher value, 100 means same as DMSO control.
The nature of test [9]: TOR pathway reporter MEP2-GFP, retest of hits – S. cerevisiae, flow cytometry GFP, cherry picks, confirmation (AID 2272;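 active means GFP response above 150% of the DMSO control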;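 further: ratio of well signal to plate DMSO mean so 100% equals DMSO level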). The following applies: S. cerevisiae MEP2-GFP strain, 3 h, at 10 µM, stronger effect = higher value.
Test [10] is described as follows: yeast AGP1-GFP fluorescence change, single-dose – cell-based, flow cytometry, S. cerevisiae, cherry picks, confirmation (AID 2273;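 active means GFP response above 150% of the DMSO level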;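 further: median GFP channel fluorescence over the whole cell population gate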). The following applies: S. cerevisiae AGP1-GFP strain, 3 h, at 10 µM.
The nature of test [11]: TOR pathway CIT2 reporter hit retest – S. cerevisiae, GFP fusion, cherry picks, mother/daughter gates, confirmation (AID 2274;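 active means GFP response above 150% of the DMSO level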). The following applies: S. cerevisiae CIT2-GFP strain, flow cytometry, 3 h, at 10 µM, stronger effect = higher value.
[12] abbreviates: measured here: daughter cell gate.
The mark [13] stands for this setting: measured here: mother cell gate.

“And” between values parts separate entries of the source, which are not always exact repeats. Identical values can stand only once. For some of these results: Potency and affinity values are given separately. The source made the active and inactive calls.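 How the source made its calls, unless noted: active means dose-response curve with midpoint inside the tested range, moderate steepness, significant amplitude and little compound fluorescence or bead-attachment interference; inactive means the rest.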

Cell division control protein 42 homolog (Homo sapiens), sequence (P60953 whole entry, looked up): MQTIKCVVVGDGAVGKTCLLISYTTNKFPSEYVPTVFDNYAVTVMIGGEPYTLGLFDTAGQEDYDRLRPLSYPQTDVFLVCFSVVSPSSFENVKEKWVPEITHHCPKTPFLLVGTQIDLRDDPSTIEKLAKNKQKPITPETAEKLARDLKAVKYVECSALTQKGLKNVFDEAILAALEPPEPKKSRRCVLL
GTPase HRas (Homo sapiens), sequence (P01112 whole entry, looked up): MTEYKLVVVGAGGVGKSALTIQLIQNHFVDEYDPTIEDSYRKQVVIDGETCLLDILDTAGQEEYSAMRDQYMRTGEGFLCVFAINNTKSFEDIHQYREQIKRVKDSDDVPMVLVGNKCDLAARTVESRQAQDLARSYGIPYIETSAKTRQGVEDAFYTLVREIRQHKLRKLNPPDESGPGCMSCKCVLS

On to `O=C(C#Cc1ccc(F)cc1)c1ccc([N+](=O)[O-])cc1`, for which the fluorescence, percent of control (lower = inhibition) in test [1] came out at 39.2%. Further, the GTP binding, percent of control in test [2] was determined as 142%. Further, the call in [3] and in test [5] was inactive. In addition, the GTP binding signal, raw median fluorescence (lower = inhibition) (MCF (arbitrary fluorescence units)) in [4] turned out to be 48.4.

Turning to `CCC(C(=O)NC1CCCC1)N(C(=O)Cn1nnc(-c2ccc(C)o2)n1)c1cnc2ccccc2c1` (configuration not stated), the call in test [6], in [3] and in test [5] was inactive. Besides, the GTP binding, percent of control in [2] was 60.1%. In [4], this compound showed a GTP binding signal, raw median fluorescence (lower = inhibition) (MCF (arbitrary fluorescence units)) of 194.

With `COc1cc(/C=N/Nc2nnc3c(n2)[nH]c2ccccc23)ccc1O`, the compound was classed as inactive in test [6], in [3] and in test [5]. Moreover, in test [1], the fluorescence, percent of control (lower = inhibition) was found to be 33.9%. Also, the GTP binding, percent of control in test [2] worked out at 79.1%.

For the compound `O=C(O)/C=C/c1cn(Cc2ccccc2)nc1-c1ccc(Cl)cc1`, the outcome in [6], in test [3] and in [5] was inactive. In test [1], this compound came in with a fluorescence, percent of control (lower = inhibition) of 34.9%. The GTP binding, percent of control in [2] was 84.9%.

For the compound `CCOC(=O)c1nc(Nc2ccc(C(C)=O)cc2)c2ccccc2n1`, the compound was classed as inactive in [6], in test [3] and in test [5]. Moreover, the fluorescence, percent of control (lower = inhibition) in test [1] was determined as 36%. Besides, in test [2], the GTP binding, percent of control is 80.4%.

Turning to `Cc1ccc(-n2c(=O)cc(N3CCc4ccccc4C3)[nH]c2=O)cc1`, the call in test [6], in test [3] and in test [5] was inactive. In test [1], this compound displayed a fluorescence, percent of control (lower = inhibition) of 58.7%. For the same compound, in test [4], the GTP binding signal, raw median fluorescence (lower = inhibition) (MCF (arbitrary fluorescence units)) came to 251.

Take `CCOC(=O)c1c(NC(=O)C(=O)N/N=C/c2ccc(O)c(OC)c2)sc2c1CCCCC2`: the compound was classed as inactive in test [6], in [3] and in [5]. Moreover, the GTP binding, percent of control in test [2] amounted to 64.6%. The GTP binding signal, raw median fluorescence (lower = inhibition) (MCF (arbitrary fluorescence units)) in test [4] came out at 184.

As to `O=C(O)c1cn(CCOc2ccccc2)c2ccccc12`, the compound was classed as inactive in test [6], in test [3] and in [5]. For the same compound, the fluorescence, percent of control (lower = inhibition) in test [1] was determined as 76.5%. The compound further had a GTP binding, percent of control in test [2] of 92.7%.

Turning to `COc1ccc(-c2nnc(SCC(=O)c3cccs3)o2)cc1`, the result in test [6], in test [3] and in test [5] was inactive. The same compound displayed a fluorescence, percent of control (lower = inhibition) in test [1] of 94.6%. In test [2], this compound returned a GTP binding, percent of control of 141%.

Consider `CCOC(=O)CN(C(=O)CSc1nnc2c(n1)[nH]c1ccc(OC)cc12)c1ccc(F)cc1`, for which the result in test [6], in [3] and in test [5] was inactive. In test [1], this compound gave a fluorescence, percent of control (lower = inhibition) of 47.9%. Besides, the GTP binding, percent of control in [2] worked out at 58.9%.

As for `NS(=O)(=O)c1ccc(N2N=C(c3ccccc3)CC2c2cccc(F)c2)cc1` (configuration not stated), the GTP binding, percent of control in test [2] is 50% and 86.8%. The outcome in test [3] and in test [5] was inactive. Further, the GTP binding signal, raw median fluorescence (lower = inhibition) (MCF (arbitrary fluorescence units)) in [4] is 0 and 100.

As for `Cc1cccc2cc(CN(Cc3cccs3)C(c3nnnn3C3CCCC3)C(C)C)c(=O)[nH]c12` (configuration not stated), the GTP binding, percent of control in [2] is 60.6%. The outcome in test [3] and in test [5] was inactive. In test [4], this compound gave a GTP binding signal, raw median fluorescence (lower = inhibition) (MCF (arbitrary fluorescence units)) of 207.

Consider `COc1ccc(OC)c(-c2c3cc(O)c(=O)cc-3oc3cc(O)c(O)cc23)c1`, for which, in [4], the GTP binding signal, raw median fluorescence (lower = inhibition) (MCF (arbitrary fluorescence units)) was determined as 137.

Compound `COc1ccc(C2CC(c3ccccc3)=NN2c2ccc(S(N)(=O)=O)cc2)cc1` (configuration not stated) had a GTP binding, percent of control in test [2] of 84.1%. Also, the outcome in test [3] and in test [5] was inactive. Moreover, the GTP binding signal, raw median fluorescence (lower = inhibition) (MCF (arbitrary fluorescence units)) in test [4] was 260 and 239.

In [2], `CCCN1C(=O)/C(=C/C=C2\N(CC)c3ccccc3C2(C)C)SC1=S` returned a GTP binding, percent of control of 127%. Besides, the result in [3] and in test [5] was inactive. This compound gave a GTP binding signal, raw median fluorescence (lower = inhibition) (MCF (arbitrary fluorescence units)) in test [4] of 176.

As for `CCN(CC)c1ccc(/C=C(\C#N)C(=O)c2ccc(Br)cc2)cc1`, the GTP binding signal, raw median fluorescence (lower = inhibition) (MCF (arbitrary fluorescence units)) in [4] was 0.

On to `COc1ccc(-c2cc(=O)c3cc(OC)ccc3[nH]2)cc1`, for which, in [4], the GTP binding signal, raw median fluorescence (lower = inhibition) (MCF (arbitrary fluorescence units)) is 229.

The compound `CCOC(=O)c1cc([N+](=O)[O-])c([N+](=O)[O-])cc1NC(C)=O` came in with a GTP binding, percent of control in test [2] of 75%. Moreover, the result in test [3] and in [5] was inactive. The same compound yielded a GTP binding signal, raw median fluorescence (lower = inhibition) (MCF (arbitrary fluorescence units)) in [4] of 241.

`O=C(Nc1nnc(-c2ccc3c(c2)OCCO3)o1)c1ccc(Cc2ccccc2)cc1` returned a GTP binding, percent of control in test [2] of 83.9%. The call in test [3] and in test [5] was inactive. Further, the GTP binding signal, raw median fluorescence (lower = inhibition) (MCF (arbitrary fluorescence units)) in [4] was found to be 144.

`O=C(/C=C/c1ccco1)Nc1ccc(-c2nc3ccccc3[nH]2)cc1` returned a GTP binding signal, raw median fluorescence (lower = inhibition) (MCF (arbitrary fluorescence units)) in [4] of 273.

As to `COc1cccc(NC(=O)COC(=O)/C=C/c2ccc(Cl)cc2Cl)c1`, the fluorescence, percent of control (lower = inhibition) in [1] is 48.4%. Further, the GTP binding, percent of control in test [2] amounted to 62%. For the same compound, the result in test [3] and in test [5] was inactive. This compound also returned a GTP binding signal, raw median fluorescence (lower = inhibition) (MCF (arbitrary fluorescence units)) in test [4] of 180.

Compound `OC(CNCCc1ccc(Cl)cc1)COc1ccc2ccccc2c1` (configuration not stated) had a fluorescence, percent of control (lower = inhibition) in test [1] of 40.2%. The compound further registered a GTP binding, percent of control in test [2] of 85.7%. For the same compound, the call in [3] and in [5] was inactive.

On to `N#C/C(=C/c1ccc(N2CCCCC2)o1)C(=O)Nc1ccc2ccccc2c1`, for which, in test [4], the GTP binding signal, raw median fluorescence (lower = inhibition) (MCF (arbitrary fluorescence units)) came out at 469.

Compound `COc1cccc(-n2nnnc2S(C)(=O)=O)c1` came in with a fluorescence, percent of control (lower = inhibition) in [1] of 34%. The GTP binding, percent of control in test [2] amounted to 59.3%. The compound was called inactive in test [3] and in [5]. In [4], this compound returned a GTP binding signal, raw median fluorescence (lower = inhibition) (MCF (arbitrary fluorescence units)) of 157.

In [4], `CCn1cc(C(=O)OCC(=O)c2cc(C)n(-c3ccc(OC(F)F)cc3)c2C)c(=O)c2ccc(C)nc21` came in with a GTP binding signal, raw median fluorescence (lower = inhibition) (MCF (arbitrary fluorescence units)) of 148.

In turn, `CC(C)C(NCc1c(Cl)cccc1Cl)C(=O)O` (configuration not stated) had a GTP binding, percent of control in test [2] of 81.2%. Besides, the outcome in [5] was inactive.

Turning to `Cc1ccc(SC(CC(=O)c2ccc(C(C)(C)C)cc2)C(=O)O)cc1` (configuration not stated), the fluorescence, percent of control (lower = inhibition) in test [1] turned out to be 26.6%. Moreover, the GTP binding, percent of control in [2] worked out at 72.6%. The compound was called inactive in test [3] and in test [5]. In [4], this compound returned a GTP binding signal, raw median fluorescence (lower = inhibition) (MCF (arbitrary fluorescence units)) of 240. Also, the GFP response vs DMSO in [7] was 95.8% (inactive); in [7] (setting [12]), 94%; in [7] (setting [13]) it was 97.3%; in test [9], 94.4% (inactive). The GFP response relative to DMSO in [8] is 106% (inactive); in [8] (measured here: daughter cell gate response) it was 103%; in test [8] (measured here: mother cell gate response) it was 111%. The GFP response, % of DMSO in test [10] is 99.3% (inactive); in test [11], 92.2% (inactive); in test [11] (setting [12]) it was 90.5%; in test [11] (setting [13]) it was 91.8%.

Values taken from PubChem BioAssay.
